In the library only some 0.54% were active in any assay of this set; here they are far more common.
EPAC1 ag: qHTS for Agonist of cAMP-regulated guanine nucleotide exchange factor 3 (EPAC1): primary screen. EPAC1 agonist qHTS, biochemical assay; response scale: 100% = response to 6.5 mM cAMP. Potency, µM (top dose mostly 154 µM), without a hit: top-dose activation, actives largely listed as activators. hit rate 0.073% among 360,000; also: nearly all actives have a fitted effect of over 60% in size
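Multi-concentration qHTS readout: loss of Rap1B-bound BODIPY-GDP fluorescence driven by 100 nM EPAC1 with excess GDP (50 uM), monitored kinetically at room temperature; agonist response expressed relative to 6.5 mM cAMP.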
EPAC1 antag: qHTS for Antagonist of cAMP-regulated guanine nucleotide exchange factor 3 (EPAC1): primary screen. Potency, µM (top dose mostly 115 µM), without a hit: at the top dose activity change, negative = inhibition, actives largely listed as inhibitors. EPAC1 GEF assay, Rap1b-BODIPY-GDP exchange fluorescence. hit rate 0.14% among 360,000. Rap guanine nucleotide exchange factor 3 (Homo sapiens), O95398. AID 720709, 2013;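 also: plate controls were vehicle for no effect and positive control for full effect; nearly all actives have a fitted effect of over 50% in size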
TDP1 inh: qHTS Assay for Inhibitors of Tyrosyl-DNA Phosphodiesterase (TDP1). Tyrosyl-DNA phosphodiesterase 1 (Homo sapiens), Q9NUW8. recombinant TDP1, AlphaScreen DNA substrate cleavage. Potency, µM (series often up to 130 µM), for inactives: top-dose activity change, negative = inhibition, most hits filed as inhibitors. hit rate 0.28% among 350,000. AID 485290, 2010; also: % is scaled to controls: 0 for no effect and ±100 for the full control effect; nearly all actives have a fitted effect of over 40% in size
Target sequence (Q9NUW8 whole entry, looked up): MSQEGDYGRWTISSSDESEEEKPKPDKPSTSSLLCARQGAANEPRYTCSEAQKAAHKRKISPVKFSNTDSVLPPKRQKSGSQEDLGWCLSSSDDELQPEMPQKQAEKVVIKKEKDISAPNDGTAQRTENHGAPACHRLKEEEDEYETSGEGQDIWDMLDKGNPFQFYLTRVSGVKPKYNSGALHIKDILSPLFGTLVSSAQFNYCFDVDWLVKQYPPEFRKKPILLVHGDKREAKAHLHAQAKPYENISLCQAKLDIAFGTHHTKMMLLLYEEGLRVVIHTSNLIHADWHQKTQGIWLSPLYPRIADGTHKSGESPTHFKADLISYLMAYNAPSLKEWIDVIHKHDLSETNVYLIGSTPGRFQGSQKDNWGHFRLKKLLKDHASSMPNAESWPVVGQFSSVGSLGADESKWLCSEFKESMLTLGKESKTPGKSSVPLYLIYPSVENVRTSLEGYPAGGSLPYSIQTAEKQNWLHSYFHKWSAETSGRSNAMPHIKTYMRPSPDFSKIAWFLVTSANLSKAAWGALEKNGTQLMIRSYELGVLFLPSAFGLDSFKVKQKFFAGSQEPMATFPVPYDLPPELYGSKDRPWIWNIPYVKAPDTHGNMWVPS
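Enzyme-compound mixtures sat 15 min at room temperature, followed by a 5 min reaction with 15 nM final substrate and 10 min with AlphaScreen beads. Recombinant human Tdp1 was used at 1 nM final.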
EPAC2 ag: qHTS for Agonist of cAMP-regulated guanine nucleotide exchange factor 4 (EPAC2): primary screen. hit rate 0.079% among 360,000. Rap guanine nucleotide exchange factor 4 (Homo sapiens), Q8WZA2. Potency, µM (highest dose often 154 µM), inactives show at the highest dose activation, usual class: activators. EPAC2 activation, biochemical qHTS; response scale: 100% = 6.5 mM cAMP response; also: nearly all actives have a fitted effect of over 50% in size
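Exchange assay: 100 nM EPAC2 with 250 nM Rap1B-BODIPY-GDP and 50 uM GDP. Fluorescence (ex 480/em 540 nm) read every 5 min for 30 min at room temperature. Data normalized to 6.5 mM cAMP as agonist control.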
EPAC2 antag: qHTS for Antagonist of cAMP-regulated guanine nucleotide exchange factor 2 (EPAC2): primary screen | Rap guanine nucleotide exchange factor 4 (Homo sapiens), Q8WZA2 | EPAC2 GEF exchange of Rap1B-BODIPY-GDP, fluorescence | Potency, µM (titrated, usually from 114 µM), for inactives: at the top dose activity, negative = inhibition, most hits filed as inhibitors | hit rate 0.18% among 360,000; also: % is scaled to controls: 0 for no effect and ±100 for the full control effect; nearly all actives have a fitted effect of over 45% in size
ERG-DNA inh: qHTS for Small Molecule Inhibitors of the ERG Ets/DNA interaction | hit rate 0.028% among 370,000 | fluorescence polarization, His-ERG Ets domain / labelled DNA | AID 624246, 2012 | Potency, µM (highest dose often 76.9 µM), inactives show at the highest dose FP activity, negative = inhibition, hits mostly inhibitors | Transcriptional regulator ERG (Homo sapiens), P11308; active = well fitted inhibition curve with a large enough effect in the polarisation, with a control signal flat; inconclusive = small, poorly fitted or top-dose-only effect, or effect the other way, or a change in a side signal; inactive = no such curve, though single readings can be large or run the other way; the % refers to the polarisation;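 also: polarization taken with two DNA probes labelled with fluorescein and Texas red; % of control where 0% means no effect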
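His-tagged ERG Ets domain (1 uM in the protein solution; 300mM KCl, 50mM Tris-HCl, 1mM EDTA, 1mM DTT, pH 7.5) received compound, then a probe mix of 5 nM fluorescein-DNA and 100nM Texas-615-DNA. Fluorescence polarization was read for both dyes.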
The depositor's hits bear a star; i = inactive; ? = inconclusive; · = no result shown. Unless noted, calls follow the shape of the dose curve; as a rule, active = well fitted curve in the direction sought with a large enough effect; inconclusive = small, poorly fitted or top-dose-only effect, or another doubt; inactive = no such curve, though single readings can be large; an effect the other way counts as inactive or inconclusive. Potency is read from the fitted curve at half-maximal effect.

SMILES	EPAC1 ag	EPAC1 antag	TDP1 inh	EPAC2 ag	EPAC2 antag	ERG-DNA inh
Cc1ccc(C(=O)NC2(O)C(=O)c3ccccc3C2=O)cc1C	3.0%	?	-0.6%	22.9%	-27.3%	?
Cc1ccc(F)c(S(=O)(=O)NC(=O)C2(C)CCN2C(=O)C2(c3ccc(Cl)cc3)CCC2)c1 (configuration not stated)	-3.1%	-7.6%	·	-1.3%	44.7µM*	·
O=C1C=CC(=O)c2c(O)c(N3CCN(CCOCCO)CC3)c(Br)c(O)c21	-8.5%	44.7µM*	·	-7.3%	-13.9%	·
Cc1cc2c(s1)c1cnn(Cc3cc(C(F)(F)F)cc(Cl)c3F)c(=O)c1n2C	·	·	-5.8%	·	·	·
CN(CC(=O)Nc1ccc(Cl)c(C(F)(F)F)c1)C(=O)c1ccc2c(c1)OCCO2	79.4µM*	-12.8%	-6.1%	1.2%	-13.5%	0.9%
Cc1cccc(NC(=O)CN2C(=O)S/C(=C\c3ccc(O)c([N+](=O)[O-])c3)C2=O)c1	-6.4%	?	·	-3.6%	-18.3%	-4.5%
Cc1c(C(=O)N2CCCCC2)oc2ccc(Br)cc12	?	-11.9%	-2.2%	4.5%	?	1.2%
COCCCNc1c2c3c(cccc3[nH]c1=O)C(=O)c1ccccc1-2	100µM*	i	3.9%	100µM*	i	7.08µM*
NS(=O)(=O)c1ccc(CCNS(=O)(=O)c2cccc(C(=O)O)c2)cc1	8.1%	6.0%	79.4µM*	4.7%	4.7%	-6.1%

Source: PubChem
